These results are taken from PubChem BioAssay (NCI).

SMILES strings stand for the structures. This is part of a sample that, as a whole, favours compounds with a hit. Of some 83,000 tested, about 20% had one in any assay.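 Each cell line was grown in a 96-well plate and treated with one concentration of compound for 48 hours. Values below 10 were considered active.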 Values without a mark were called inactive. The source made the active and inactive calls.

Test in all cases: NCI-60 one-dose screen, 48 h (100 = growth as untreated, 0 = no growth, -100 = all killed)
Settings in all cases: 10 µM

Assay [1] has as its system SK-MEL-2 melanoma.
In assay [2] the test system is SN12C renal.
The subject of assay [3] is UO-31 renal.
For assay [4], the system named is TK-10 renal.
For assay [5], the system named is ACHN renal.
The test system of assay [6] is CAKI-1 renal.
Assay [7] has as its system A498 renal.
Assay [8] relates to CCRF-CEM leukemia.
Assay [9] concerns MOLT-4 leukemia.

For `COc1ccc(CSc2nc3cc(OC)c(OC)cc3c(=O)n2-c2ccc(OC)cc2OC)cc1`, the growth is 91.5% in assay [1]; 90.1% in assay [2]; 55.4% in assay [3]; 108% in [4]; 94% in assay [5]; 68.7% in [6]. Besides, the growth in [7] was 58.6%; in [8], 92.7%; in assay [9] it was 79.4%.
Turning to `COc1ccccc1NC1=C(N2CCCCC2)C(=O)c2ccccc2C1=O`, the growth in assay [1] was 98.2%; in assay [2] it was 84.6%; in [3], 75.3%; in assay [4], 96.2%; in assay [5], 88%; in assay [6] it was 85.8%. Moreover, the values for the growth in assay [7], in [8] and in [9] were 39.4%, 72.5% and 58.8%, respectively.
In the case of `COc1cc(Nc2ccnc(N3CCN(c4ccnc5cc(Cl)ccc45)CC3)n2)cc(OC)c1`, the growth in [1] was -42.2% (active); in assay [2], 19%; in [3], -1.54% (active); in [4] it was -4.71% (active); in assay [5] it was 13.2%; in assay [6] it was 20.2%. The results for the growth in [7], in [8] and in assay [9] were -1.87% (active), 3.84% (active) and -45.9% (active), respectively.
For `COc1cc(C2C(C#N)=C(c3c[nH]c4ccccc34)Nc3nc(N)[nH]c(=O)c32)cc(OC)c1OC` (stereo not given), the growth in assay [1] was 93.8%; in [2], 90.9%; in assay [3], 79.3%; in assay [4], 123%; in assay [5], 95%; in assay [6], 95.2%. The growth in assay [7] was 89.9%; in assay [8] it was 53.5%; in assay [9], 98.2%.
In the case of `COc1ccc(C(=O)c2sc3nc(-c4cccs4)ccc3c2N)cc1OC`, the growth in assay [1] was 15.7%; in assay [2], 62%; in assay [3], 45.6%; in [4] it was 49.4%; in assay [5] it was 64.7%; in assay [6], 62%. Besides, the growth in assay [7] was 39.4%; in [8], 34.5%; in assay [9], 23.3%.
Regarding `C[C@]12CC[C@H]3[C@@H](CC=C4C[C@@H](O)CC[C@@]43C)[C@@H]1CC[C@@H]2C(=O)C/C=N/O`, the growth was 95.9% in assay [1]; 91.7% in assay [2]; -94.6% (active) in [3]; 99.5% in assay [4]; 89.4% in [5]; 83.2% in assay [6]. Besides, the growth is 90.1% in [7], 71.8% in assay [8] and 69.2% in assay [9].
In the case of `CCc1nn2c(-c3cc(OC)c(OC)c(OC)c3)c(-c3cc(OC)c(OC)c(OC)c3)nc2s1`, the growth in assay [1] is 44.5%; in [2] it was 85.9%; in assay [3], 81.7%; in assay [4], 73%; in [5], 74%; in assay [6], 71.4%. For the same molecule, the growth in assay [7] was 88.6%; in [8] it was 80.8%; in assay [9], 95.9%.
`Cc1cc(/C=C2\SC(=Nc3ccccc3)N(C3CCCC3)C2=O)c(C)n1-c1ccc(Cl)cc1`: the growth in assay [1] was -77.3% (active); in [2], -51.4% (active); in assay [3], -91.9% (active); in assay [4], -90.9% (active); in [5], -76.3% (active); in assay [6] it was -59.9% (active). The growth in assay [7] is -88.3% (active); in [8] it was -9.97% (active); in assay [9] it was -18% (active).
Take `COc1cc(OC)cc(N2CCN(C(=O)Nc3nc4cc(F)ccc4nc3OC)CC2)c1`: the growth is 42.1% in assay [1]; 29.6% in [2]; 34.5% in assay [3]; 47.5% in assay [4]; 30.2% in [5]; 29.7% in [6]. Also, the growth is -8.09% (active) in [7], 14.7% in [8] and 8.4% (active) in assay [9].
Regarding `Cc1cc(C)c(/C=C2\C(=O)Nc3ccc(NC(=O)CCCCCCC(=O)NO)cc32)[nH]1`, the growth in [1] was -5.24% (active); in assay [2] it was 44%; in assay [3], 66%; in assay [4] it was 10.6%; in [5], 58.5%; in [6], 68.7%. In addition, the growth in [7] was -9.05% (active); in assay [8], 23.9%; in assay [9], 13.2%.
For the molecule `COc1ccc(C(=O)/C=C/c2cc(-c3ccc(OC)c(OC)c3)n[nH]2)cc1OC`, the growth is 42.7% in assay [1]; -31.7% (active) in assay [2]; -95% (active) in assay [3]; -20.7% (active) in assay [4]; -70.9% (active) in assay [5]; -24.4% (active) in assay [6]. Further, the figures for the growth in assay [7], in assay [8] and in assay [9] were -40.7% (active), 3.32% (active) and 1.44% (active), respectively.
With `N#Cc1ncc(-c2cc(F)ccc2F)c(NC2CCCCCC2)n1`, the growth in [1] was 74.9%; in assay [2], 80.8%; in [3], 81.5%; in assay [4] it was 101%; in [5] it was 88.8%; in assay [6] it was 88.2%. Further, the growth in assay [7] is 58.2%; in assay [8], 81.3%; in assay [9], 79.4%.
Consider `CN(C)CCCN(Cc1ccccc1O)C(=S)Nc1ccc(Cl)cc1`, for which the growth in [1] was 112%; in assay [2], 98.2%; in assay [3], 78.8%; in assay [4], 104%; in assay [5], 95%; in assay [6] it was 99.7%. Besides, the values for the growth in [7], in assay [8] and in assay [9] were 77.5%, 109% and 106%, respectively.
`CCOC(=O)c1cc(-c2ccccc2)nc(N)n1`: the growth in [1] was 110%; in assay [2], 94.6%; in assay [3], 79.1%; in [4] it was 127%; in [5], 92.7%; in assay [6], 94%. For the same molecule, the growth in assay [7] is 86.5%; in assay [8], 98.7%; in assay [9] it was 108%.
For the molecule `CCCCCCCCCCCC(c1ccccc1)N(C)C` (stereo not given), the growth in assay [1] is 116%; in [2], 90.7%; in assay [3], 68.9%; in [4], 134%; in assay [5], 92.5%; in assay [6] it was 93.2%. Further, the growth in assay [7] is 71.2%; in assay [8], 69.1%; in assay [9], 82.1%.
